Bioassay records as filed in PubChem BioAssay.
Rows were chosen to be rich in hits. Some 8.7% of all compounds tested hit in one or more screens of this group.
HP1b chromo inh: HP1-beta chromodomain-methylated histone interaction inhibition; P83916; AlphaScreen HP1-beta / biotin-H3K9me3 peptide binding; Potency, µM (series often up to 114 µM), for inactives: at the highest dose activity change, negative = inhibition, actives largely listed as inhibitors; 390,000 tested, 0.56% active; AID 540317; also: nearly all actives have a fitted effect of over 70% in size
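AlphaScreen: HP1-beta (50 nM) preformed 30 min with biotin-H3(1-18)K9me3 peptide (50 nM) in PBS pH 7.4, 0.01% Tween-20. Compound added for 30 min at RT, then streptavidin donor/nickel chelate acceptor beads (10 ug/mL) for 30 min.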
BAZ2B inh: BAZ2B (human) inhibition | Q9UIF8 | AlphaScreen BAZ2B-H3K14Ac peptide displacement | Potency, µM (series often up to 114 µM), without a hit: at the top dose activity change, negative = inhibition, actives largely listed as inhibitors | 360,000 tested, 4.4% active | AID 504333; also: % is scaled to controls: 0 for no effect and ±100 for the full control effect; nearly all actives have a fitted effect of over 60% in size
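AlphaScreen displacement of biotin-H3(5-23)K14Ac peptide (50 nM final) from BAZ2B (50 nM final) in PBS pH 7.4, 0.01% Tween-20; complex preformed 30 min RT, then compounds (top 110 uM) 30 min RT, beads 20 min dark.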
Sfp inh: blocks B. subtilis Sfp PPTase activity; Biochemical Sfp PPTase activity, qHTS; Potency, µM, for inactives: largest response in the series, negative = inhibition, most hits filed as inhibitors; 310,000 tested, 3.5% active; AID 1490;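 also: the enzyme is Sfp with the accession as filed and its product quenches rhodamine fluorescence; 0% = enzyme reaction without inhibitor and -100% = no enzyme wells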
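Fluorescence-quenching assay with 15 nM Sfp, 5 uM rhodamine-CoA and 12.5 uM BHQ-2-labelled ybbR peptide in pH 7.6 Hepes/MgCl2 buffer. Enzyme was pre-incubated with compound for 15 min at room temperature. Rate was taken from the 30-min fluorescence change (525/598 nm).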
G9a block: inhibitors of human histone lysine methyltransferase G9a. Potency, µM (highest dose often 102 µM), inactives show at the highest dose activity, negative = inhibition, hits mostly inhibitors. G9a H3K9 monomethylation, AlphaScreen, 2 h. Q96KQ7. 350,000 tested, 8.8% active; also: % is scaled to controls: 0 for no effect and ±100 for the full control effect; nearly all actives have a fitted effect of over 75% in size
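Compounds were preincubated with 20 nM G9a for 15 min, after which biotinylated H3K9 peptide (500 nM) and SAM (20 uM) started a 2 h room-temperature reaction. Monomethylated product was quantified by antibody-based AlphaScreen chemiluminescence.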
JMJD2A Tudor: inhibitors of human JMJD2A Tudor domain; O75164; AlphaScreen JMJD2A-Tudor / H3K4me3 peptide binding; Potency, µM (series often up to 114 µM), for the others: at the highest dose activity change, negative = inhibition, usual class: inhibitors; 390,000 tested, 4.4% active; also: % is scaled to controls: 0 for no effect and ±100 for the full control effect; nearly all actives have a fitted effect of over 50% in size
ALOX12 inh: ALOX12 (human) lipoxygenase inhibition | AID 1671190 | 580,000 tested, 1.1% active | P18054 | purified 12hLO, xylenol orange hydroperoxide absorbance | Potency, µM (top dose mostly 108 µM), inactives show at the highest dose activity change, negative = inhibition, hits mostly inhibitors; also: % is scaled to controls: 0 for no effect and ±100 for the full control effect
Target sequence (P18054 whole entry, looked up): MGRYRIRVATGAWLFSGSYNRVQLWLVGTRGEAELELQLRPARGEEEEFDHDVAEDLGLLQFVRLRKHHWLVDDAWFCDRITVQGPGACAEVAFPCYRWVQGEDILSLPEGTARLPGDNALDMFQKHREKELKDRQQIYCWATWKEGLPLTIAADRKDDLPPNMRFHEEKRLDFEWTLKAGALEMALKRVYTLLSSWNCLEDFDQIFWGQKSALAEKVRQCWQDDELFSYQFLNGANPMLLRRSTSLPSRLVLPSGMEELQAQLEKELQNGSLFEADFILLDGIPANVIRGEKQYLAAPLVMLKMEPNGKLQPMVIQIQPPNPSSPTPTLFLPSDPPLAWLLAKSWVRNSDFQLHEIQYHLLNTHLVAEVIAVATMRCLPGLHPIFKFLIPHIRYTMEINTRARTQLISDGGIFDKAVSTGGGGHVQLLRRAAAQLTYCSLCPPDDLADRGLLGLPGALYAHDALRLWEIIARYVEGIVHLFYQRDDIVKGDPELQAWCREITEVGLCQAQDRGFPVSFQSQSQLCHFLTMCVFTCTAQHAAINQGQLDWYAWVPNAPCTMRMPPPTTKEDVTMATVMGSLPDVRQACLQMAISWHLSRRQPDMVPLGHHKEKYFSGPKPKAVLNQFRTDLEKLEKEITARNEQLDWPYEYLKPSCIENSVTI
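Hydroperoxide product was detected by ferrous iron/xylenol orange as the 573 to 405 nm absorbance ratio. Arachidonic acid at 40 uM (final) was turned over for 30 min at room temperature by 150 nM human 12hLO, pH 7.0 Hepes buffer, after 15 min compound preincubation.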
An asterisk follows results filed as active; ? = inconclusive; nt = no result shown; [ ] = dose if it differs, or a comment. Calls follow the shape of the dose curve; as a rule, active = well fitted curve in the direction sought with a large enough effect; inconclusive = small, poorly fitted or top-dose-only effect, or another doubt; inactive = no such curve, though single readings can be large; an effect the other way counts as inactive or inconclusive. Potency is read from the fitted curve at half-maximal effect.

SMILES	HP1b chromo inh	BAZ2B inh	Sfp inh	G9a block	JMJD2A Tudor	ALOX12 inh
Cn1c2c(c(=O)n(C)c1=O)C(c1ccc(F)cc1)C(C#N)=C(N)O2 (configuration not stated)	19.7%	-14.9%	2.3%	44.7µM*	-6.5%	5.5%
C=CCN(CC=C)Cc1c(O)ccc2c1oc(=O)c1ccccc12	?	nt	nt	nt	8.91µM*	?
Cc1oc2c(c1C(=O)O)C(=O)c1ccccc1C2=O	47.0%	-0.1%	?	10µM*	-6.9%	-23.7%
Cc1ccc(O)c(NC(=O)c2ccc(Br)c(S(=O)(=O)N3CCCCC3)c2)c1	-5.1%	17.8µM*	nt	?	?	-28.2%
CCOC(=O)c1sc(S(C)=O)c2c1CCc1conc1-2 (configuration not stated)	43.2%	-3.1%	39.8µM*	31.6µM*	-15.3%	122.5%
COc1ccc(N2Cc3ccccc3C2=NC(=O)c2cccc([N+](=O)[O-])c2)cc1	3.5%	?	3.7%	20µM*	-21.6%	-17.2%
COc1cccc(CN2CCC3(CC2)c2[nH]c4ccccc4c2CCN3C)c1	nt	nt	nt	nt	nt	-8.0%
CC(C)C(N)c1ccccc1 (configuration not stated)	nt	nt	nt	nt	nt	17.0%
COc1ccc2[nH]c(=O)c(CN(C3CCCCC3)C(c3nnnn3Cc3ccco3)C(C)C)cc2c1 (configuration not stated)	?	-9.1%	3.16µM*	22.4µM*	?	nt
CCCCn1c(=NC(=O)c2cccnc2)c(C(=O)OCC)cc2c(=O)n3ccccc3nc21	-12.4%	1.2%	4.0%	0.5%[12.7 µM]	-15.7%[57.1 µM]	0.0%
COc1ccc(/C=N/n2cnc3c([nH]c4ccccc43)c2=O)cc1COc1ccccn1	nt	56.2µM*	?	32.1%[59 µM]	nt	nt
c1ccc(C(Nc2cccnc2)c2ccccc2)cc1	40.6%	nt	nt	nt	-2.8%	3.6%
Cc1ccc(NC(=S)N/N=C2\CC(C)(C)Oc3ccc(O)cc32)cc1	0.7%	0.1%	30.5%	19.6%[59 µM]	-32.0%	?
COc1ccc(C(=O)N/C(=C\c2cc(OC)c(OC)cc2[N+](=O)[O-])C(=O)NCCO)cc1	32.9%	-7.1%	70.8µM*	nt	0.3%	40.1%
COc1ccc(-n2c(SCC(=O)NCCC(C)C)nc3ccsc3c2=O)cc1	23.8%	-5.5%	?	25.1µM*	-6.7%	0.0%
CCCC(=O)NC1=C(Cl)C(=O)c2ccccc2C1=O	7.08µM*	nt	nt	nt	1.78µM*	?
COc1ccc2cc(CN(CCc3ccccc3)Cc3nnnn3Cc3ccco3)c(=O)[nH]c2c1	-13.4%	?	-26.1%	?	-35.1%	?
COC(=O)N1CCN(c2ccc(Cl)c(Cl)c2)CC1	22.5%	-1.1%	4.6%	5.9%[59 µM]	23.1%	-22.1%
CC(C)N1C(=O)C(CC(=O)N(C)Cc2cccnc2)=C2CCCCC21 (configuration not stated)	nt	nt	nt	nt	nt	17.8%
CC(=O)c1ccc2ccccc2c1OCc1ccccc1C#N	nt	nt	nt	nt	nt	1.0%
CCOC(=O)N1CCN(C(=O)COC(=O)CNC(=O)c2ccc(C)cc2)CC1	51.9%	-1.5%	nt	-23.7%	-10.8%	0.1%
CCOC(=O)c1c(-c2ccccc2)csc1NC(=O)c1cc(-c2ccc(C)c(F)c2)on1	29.0%	-11.1%	nt	-8.9%[59 µM]	-17.5%	-7.1%
COc1ccc(NS(=O)(=O)c2ccc3oc(=S)[nH]c3c2)cc1	37.9%	-21.4%	4.7%	35.5µM*	3.7%[11.4 µM]	?
Cc1c(NC(=O)C(C)OC(=O)/C=C/c2ccco2)c(=O)n(-c2ccccc2)n1C (configuration not stated)	44.7µM*	50.1µM*	-3.6%	?	20µM*	-4.8%
O=C(O)C1=NN(c2ccccc2)C(=O)C1	?	?	-21.8%	50.1µM*	56.2µM*	?
SMILES	HP1b chromo inh	BAZ2B inh	Sfp inh	G9a block	JMJD2A Tudor	ALOX12 inh
O=C(c1cc2ccccc2[nH]1)N(Cc1ccc(F)cc1)C1CC1	nt	nt	nt	nt	nt	6.0%
COCCSc1ccccc1C(=O)Nc1ccncc1	11.0%	1.9%	-5.4%	?	-0.6%	-28.0%
COCC(C)NCc1cccc(OC)c1OC (configuration not stated)	?	?	-14.5%	17.8µM*	1.78µM*	?
O=C(Cc1cccs1)N1CCC(c2n[nH]c(=O)n2Cc2ccc(F)cc2)CC1	nt	nt	nt	nt	nt	8.3%
CCN(CC)c1ccc(CN(C(=O)Cc2coc3ccc(C)cc23)C2CCS(=O)(=O)C2)cc1 (configuration not stated)	-16.5%	10µM*	nt	10µM*	?	-18.7%
CN(CC(=O)Nc1ccccc1C(F)(F)F)C(=O)c1cc(-c2cccs2)nn1-c1ccccc1	12.4%	6.0%	nt	-5.0%[0.501 µM]	-22.1%	-14.3%
OC(COc1ccc(Cl)cc1Cl)Cn1ccnc1 (configuration not stated)	16.0%	-19.7%	16.5%	-1.7%	-9.2%	-7.4%
CCCS(=O)(=O)N1CCN(Cc2ccccc2C(F)(F)F)CC1	?	-111.1%	50.1µM*	10µM*	20µM*	?
CC(C)C(=O)N1CCN(C(=O)c2cc(C3CC3)nc3ccccc23)CC1	nt	nt	nt	nt	nt	-13.4%
Cc1nn(C)cc1C(=O)NNC(=S)Nc1ccccc1	34.8%	6.7%[57.1 µM]	11.4%	?	-17.9%	0.0%
Cc1ccc(C(=O)NNC(=O)c2c3c(nc4ccccc24)CCCC3)cc1	nt	nt	nt	nt	nt	16.8%
CCC(=O)N1CCc2cc(S(=O)(=O)CCC(=O)Nc3ccc(C(C)=O)cc3)ccc21	19.8%	-9.7%	10.7%	17.5%	-12.4%	-14.1%
CN(C(=O)CCc1ccsc1)C1CCCN(CCc2ccccc2)C1 (configuration not stated)	nt	nt	nt	nt	nt	-7.8%
O=C(N/N=C/c1ccc(Br)cc1)c1cc[n+](Cc2ccccc2)cc1	18.7%	-7.3%	79.4µM*	?	-24.0%	-18.3%
Cc1cccc(N2CCN(C(=S)NCCc3ccccc3)CC2)c1C	43.1%	2.5%	-22.3%	-15.5%	-2.6%	?
O=C(NC1CCCC1)C(c1ccncc1)N(CCCN1CCOCC1)C(=O)c1ccc(-c2ccccc2)[nH]1 (configuration not stated)	4.6%	-21.4%	-1.0%	?	-26.1%	1.7%
Cc1ccc(NC(=O)c2ccccc2SCC(=O)NC2CC2)c(Cl)c1	nt	nt	nt	nt	nt	-17.3%
CCN(CC)CCNC(=O)c1ccc2c(c1)NC(=O)c1ccccc1S2	24.3%	4.8%	6.9%	44.7µM*	-7.5%	8.5%
O=C1NCc2ccccc2CC12CCN(Cc1ccc(Oc3ccccc3)cc1)C2 (configuration not stated)	nt	nt	nt	nt	nt	35.5µM*
O=C(O)/C=C/C(=O)N1CCN(c2ccc(F)cc2)CC1	-13.0%	-25.1%	-5.9%	50.1µM*	-72.5%	?
COCC1CN(S(=O)(=O)Cc2ccc(C)c(C)c2)CC12CCNCC2 (configuration not stated)	nt	nt	nt	nt	nt	31.8%
COc1ccc(C(NC(C)=O)c2cc(Cl)c3cccnc3c2O)cc1 (configuration not stated)	57.8%	?	22.9%	-10.0%[0.501 µM]	?	?
CCS(=O)(=O)n1nc(-c2ccco2)nc1SC	?	21.2%	35.5µM*	?	28.2µM*	0.0%
CCCOc1cccc(-c2nn(-c3ccccc3)cc2/C=C(\C#N)C(=O)NCCCn2ccnc2)c1	?	?	-20.1%	-9.1%[59 µM]	44.7µM*	-5.9%
